Measurements reported in PubChem BioAssay (NCI).
About 83,000 compounds went through this panel and 20% of them were active in at least one assay; those are over-represented in the sample as a whole.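 The endpoint reported here, percent growth, reads 100 for growth as untreated, 0 for no net growth and -100 for all cells dead.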 The source made the active and inactive calls. Rule for the calls: active = growth percent below 10; inactive = the rest.

The molecules below were run on M14 melanoma (assay: NCI-60 one-dose screen, 48 h (100 = growth as untreated, 0 = no growth, -100 = all killed)). Details: 10 µM unless noted.
In the case of `N#C/C(=C\c1ccc(Br)cc1)n1nnc2cccc(F)c21`, the growth is reported as 10.9% (inactive). For `COc1cc2oc(-c3cccc(C(=O)Nc4ccc(Cl)cc4)c3)cc(=O)c2c(OC)c1OC`, the growth was -18% (active). In the case of `CS(=O)(=O)c1ccc(-c2cc(-c3nnc(SCC(=O)Nc4ccc(C(=O)/C=C/c5ccc(Cl)cc5)cc4)n3-c3ccccc3)c3ccccc3n2)cc1`, the growth is reported as 97.5% (inactive). `COc1ccccc1OCC(=O)N1CCCCCC1` was tested, and the growth was 119% (inactive). For `NC(=O)c1cccc(-n2ccc3cc(NC(=O)Nc4cc(C(F)(F)F)cc(C(F)(F)F)c4)ccc32)n1`, the growth was 51% (inactive). In the case of `COc1cc2nc(-c3ccc(C(F)(F)F)cc3)cc(OCCCN3CCCCC3)c2cc1OC`, the growth is reported as -19.2% (active). In the case of `COc1ccc2c(Nc3ccc(NS(C)(=O)=O)cc3)c3ccccc3nc2c1`, the growth is reported as -53.6% (active). `C=CCn1c(SCC(=O)Nc2ccc(C(=O)/C=C/c3cc(OC)c(OC)c(OC)c3)cc2)nnc1-c1cc(-c2ccc(S(C)(=O)=O)cc2)nc2ccccc12` was tested, and the growth was 88.8% (inactive). In the case of `CN(C)c1ccc(-c2c(C#N)c(N)n3nc(N)c(C#N)c3c2C#N)cc1`, the growth is reported as 69.1% (inactive). `CCCCCN1C=C/C(=C\C(=O)N(C)c2cccc3ccccc23)c2ccccc21` was tested, and the growth was 102% (inactive). `CCCCCOc1ccc(/C=N/Nc2cc(C)nc3ccc(Br)cc23)cc1` was tested, and the growth was 15.5% (inactive). For `COc1cccc(C(Cc2ccccc2)Nc2ccccc2)c1OC` (stereo not drawn), the growth was 97.2% (inactive). For `Cc1ccc(Nc2cc(=S)nc(N)[nH]2)cc1C`, the growth was 93.7% (inactive). With `O=S(=O)(O)c1cc(O)c2c(N=Nc3ccc(Nc4ccccc4)c4c(S(=O)(=O)O)cccc34)cc(S(=O)(=O)O)cc2c1` the growth was 103% (inactive). For `COc1cc2c(cc1[N+](=O)[O-])-c1ccc([N+](=O)[O-])cc1/C2=N\O`, the growth was 93.9% (inactive). `CS(=O)(=O)OCCN(CCOS(C)(=O)=O)c1ccc(/C=N/Nc2ccc([N+](=O)[O-])cc2[N+](=O)[O-])cc1` was tested, and the growth was 99.3% (inactive). `COc1cc2c(cc1[N+](=O)[O-])-c1ccc([N+](=O)[O-])cc1/C2=N/NC(N)=S` was tested, and the growth was 82.8% (inactive). `CN(C)C(C(N)=O)c1ccc(Cl)cc1` (stereo not drawn) was tested, and the growth was 96.7% (inactive). In the case of `CC(C)(C)OC(=O)N1CCN(c2ccc(N)cc2)C(=O)C1`, the growth is reported as 101% (inactive). For `CC(=O)OCC(=O)C1(O)C(C)CC2C3C=C(C)C4=Cc5c(cnn5-c5ccccc5)CC4(C)C3C(O)CC21C` (stereo not drawn), the growth was -4.56% (active). With `Cc1ccc(C2C3CC4CCCCC4N3[C@@]3(C(=O)Nc4cc(Cl)ccc43)C2C(=O)c2nc3ccccc3[nH]2)cc1` (stereo partly drawn) the growth was 27.9% (inactive). With `COc1ccc(-n2cc(-c3cc(OC)c(OC)c(OC)c3)n(C(C)=O)c2=O)cc1` the growth was 111% (inactive). `C=C(C)[C@@H]1CC[C@]2(C(=O)N3CCN(C)CC3)CC[C@]3(C)[C@H](CC[C@@H]4[C@@]5(C)CCC(=O)C(C)(C)[C@@H]5CC[C@]43C)[C@@H]12` was tested, and the growth was 94.7% (inactive). `NC(=S)N/N=C(/c1ccccc1)c1ccccc1N` was tested, and the growth was 88.2% (inactive). In the case of `COc1ccc(C(=O)c2cc(C)c(OC)c(C)c2)c(OC)c1N(C(=O)C(Cl)Cl)C(=O)C(Cl)Cl`, the growth is reported as -14.8% (active). With `c1ccc(-c2nn(-c3ccccc3)[n+](-c3ccccc3-c3ccccc3)n2)cc1` the growth was 23.2% (inactive). `COc1ccc2c(c1)OC13Oc4cc(OC)ccc4C=C1CCCC3=C2` was tested, and the growth was 31.5% (inactive). In the case of `CC(O)(CO)c1ccccc1` (stereo not drawn), the growth is reported as 94.6% (inactive). With `O=C(Nc1nc(-c2ccccc2Cl)cs1)c1cc(-c2ccccc2)nc2ccc(Cl)cc12` the growth was 4.1% (active). With `COC(=O)N[C@H]1CCc2cc(OC)c(OC)c(OC)c2-c2ccc(SC)c(=O)cc21` the growth was 3.18% (active). In the case of `CCCCCCN(C)Cc1ccc(OCCOc2ccc(CN(C)CCCCCC)cc2)cc1`, the growth is reported as -96.9% (active). `CCOC(=O)N1CCc2c(sc3nc4nc[nH]n4c(=O)c23)C1` was tested, and the growth was 98.4% (inactive). In the case of `CCOC(=O)c1c(C)nc2c(c1N)C(=O)C(=O)N2Cc1ccc(C(F)(F)F)cc1`, the growth is reported as 53% (inactive). With `CC(=O)c1cccc(NS(=O)(=O)c2cccc(C(=O)Nc3ccc(Br)cc3)c2)c1` the growth was 51.7% [25 µM] (inactive). For `COc1ccccc1C(C[N+](=O)[O-])c1c(-c2ccccc2)[nH]c2cc(C)ccc12` (stereo not drawn), the growth was 45.6% (inactive). In the case of `CC(C)Cc1ccc(C(C)C(=O)NCc2c[nH]c3ccc(Cl)cc23)cc1` (stereo not drawn), the growth is reported as 92.4% (inactive). With `CCCC1C(C(=O)OCC)=C(N)Oc2cc(O)ccc21` (stereo not drawn) the growth was 90.5% (inactive). With `Cc1ccc(C(=O)Nc2ccccc2C(=O)N/N=C(\c2ccccc2)c2ccccn2)cc1` the growth was -38.9% (active).
